The results in this text go back to paper PMC7862700, “An all-to-all approach to the identification of sequence-specific readers for epigenetic DNA modifications on cytosine”.

Common to all, as to test: DAPPL (digital affinity profiling via proximity ligation, sequencing); 10 mM Tris-HCl pH 7.5, 50 mM NaCl, 1 mM DTT, 4% glycerol, room temperature, 30 min; GST-TFs on glutathione beads, 16-mer random dsDNA library, 0.1% formaldehyde crosslink after washing; high values mean tight binding
The target in one experiment is T1, FLI1 (Homo sapiens, UniProt Q01543 1-452).
T1 sequence: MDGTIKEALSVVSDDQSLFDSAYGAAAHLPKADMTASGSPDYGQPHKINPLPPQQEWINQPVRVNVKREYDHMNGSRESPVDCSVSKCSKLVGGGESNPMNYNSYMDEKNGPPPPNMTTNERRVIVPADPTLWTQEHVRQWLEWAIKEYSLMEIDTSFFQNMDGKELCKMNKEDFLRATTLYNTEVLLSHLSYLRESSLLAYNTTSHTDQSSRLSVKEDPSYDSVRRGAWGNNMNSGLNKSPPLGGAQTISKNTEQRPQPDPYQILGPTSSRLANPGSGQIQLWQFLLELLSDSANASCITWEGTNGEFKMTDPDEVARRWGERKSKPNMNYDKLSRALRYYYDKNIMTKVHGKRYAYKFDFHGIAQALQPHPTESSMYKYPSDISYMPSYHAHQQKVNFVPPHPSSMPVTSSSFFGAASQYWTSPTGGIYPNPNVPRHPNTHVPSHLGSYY
To be noted: protein: recombinant; tags: N-terminal GST; dsDNA, one strand shown. The method, boiled down: (§1)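 Beads coated with glutathione captured GST-fused human transcription factors that had been expressed in yeast, and the factors were then given DNA barcodes and pooled with a tag-only sample. The pools were incubated with 200 nmole of a random double-stranded 16-mer DNA library in Tris/NaCl/DTT/glycerol buffer for 30 min at room temperature, washed, crosslinked with 0.1% formaldehyde and proximity-ligated with BsaI/T4 ligase at 37 °C for 1 h. PCR amplification and Illumina NextSeq500 sequencing came last. Binding signal is each hexamer's read frequency for a factor divided by its frequency for the tag-only sample.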

Another experiment deals with T2, ELK1 (Homo sapiens, UniProt P19419 1-428).
T2 sequence: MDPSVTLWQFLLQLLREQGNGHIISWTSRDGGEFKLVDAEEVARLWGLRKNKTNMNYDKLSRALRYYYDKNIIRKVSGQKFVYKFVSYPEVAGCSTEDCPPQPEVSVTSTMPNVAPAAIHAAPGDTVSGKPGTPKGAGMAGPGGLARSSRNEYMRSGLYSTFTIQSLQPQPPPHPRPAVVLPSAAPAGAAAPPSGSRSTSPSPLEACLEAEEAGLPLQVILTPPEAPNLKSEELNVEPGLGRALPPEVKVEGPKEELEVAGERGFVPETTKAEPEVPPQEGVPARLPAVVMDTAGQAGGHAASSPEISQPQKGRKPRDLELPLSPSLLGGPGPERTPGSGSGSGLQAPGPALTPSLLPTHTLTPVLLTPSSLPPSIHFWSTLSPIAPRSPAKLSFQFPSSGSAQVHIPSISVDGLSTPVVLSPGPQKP
To be noted: protein: recombinant; tags: N-terminal GST; dsDNA, one strand shown. In short, it runs like this:
as §1

The target in another experiment is T3, GABPA (Homo sapiens, UniProt Q06546 1-454).
T3 sequence: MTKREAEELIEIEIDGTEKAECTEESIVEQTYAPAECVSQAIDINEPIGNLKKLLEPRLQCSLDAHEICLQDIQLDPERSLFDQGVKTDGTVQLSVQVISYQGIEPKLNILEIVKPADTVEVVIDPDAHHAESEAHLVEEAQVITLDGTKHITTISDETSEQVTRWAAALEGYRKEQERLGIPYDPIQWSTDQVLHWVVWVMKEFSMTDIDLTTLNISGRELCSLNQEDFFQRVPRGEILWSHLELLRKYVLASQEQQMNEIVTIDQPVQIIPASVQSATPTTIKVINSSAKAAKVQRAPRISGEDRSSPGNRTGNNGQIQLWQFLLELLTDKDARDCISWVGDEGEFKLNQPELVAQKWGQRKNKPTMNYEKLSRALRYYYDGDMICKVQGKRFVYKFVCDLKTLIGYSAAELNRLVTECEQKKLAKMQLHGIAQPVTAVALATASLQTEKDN
To be noted: protein: recombinant; tags: N-terminal GST; dsDNA, one strand shown. The method, boiled down: as §1

Another experiment addresses T4, ERG (Homo sapiens, UniProt P11308 1-479).
T4 sequence: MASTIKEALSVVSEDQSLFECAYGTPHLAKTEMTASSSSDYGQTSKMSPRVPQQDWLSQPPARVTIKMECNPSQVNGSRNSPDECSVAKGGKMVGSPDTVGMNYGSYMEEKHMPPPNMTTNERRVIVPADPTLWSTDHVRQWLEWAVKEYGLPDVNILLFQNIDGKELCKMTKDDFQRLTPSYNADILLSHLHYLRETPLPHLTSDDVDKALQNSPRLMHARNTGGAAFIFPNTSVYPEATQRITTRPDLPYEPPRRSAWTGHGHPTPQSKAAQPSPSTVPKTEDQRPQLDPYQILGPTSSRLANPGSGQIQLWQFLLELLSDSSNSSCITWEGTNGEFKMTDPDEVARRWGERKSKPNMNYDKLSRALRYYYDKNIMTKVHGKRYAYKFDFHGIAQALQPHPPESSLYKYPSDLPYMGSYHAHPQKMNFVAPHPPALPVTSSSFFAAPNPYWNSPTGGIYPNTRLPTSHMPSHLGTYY
Particulars: protein: recombinant; tags: N-terminal GST; dsDNA, one strand shown. In short, it runs like this:
as §1

For another experiment, the target named is ELF1 (Homo sapiens, UniProt P32519 1-619). Particulars: protein: recombinant; tags: N-terminal GST; dsDNA, one strand shown. In short, it runs like this: as §1
For another experiment, the target named is T5, EHF (Homo sapiens, UniProt Q9NZC4 1-300).
T5 sequence: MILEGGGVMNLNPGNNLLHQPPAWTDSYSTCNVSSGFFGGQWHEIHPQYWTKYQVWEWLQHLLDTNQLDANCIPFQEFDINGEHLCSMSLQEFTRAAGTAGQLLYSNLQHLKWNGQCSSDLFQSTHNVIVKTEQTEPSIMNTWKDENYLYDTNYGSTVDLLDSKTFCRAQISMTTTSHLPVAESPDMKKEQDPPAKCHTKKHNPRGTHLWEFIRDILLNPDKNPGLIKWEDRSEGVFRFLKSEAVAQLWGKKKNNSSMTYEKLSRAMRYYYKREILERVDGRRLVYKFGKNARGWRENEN
To be noted: protein: recombinant; tags: N-terminal GST; dsDNA, one strand shown. In short, it runs like this:
as §1

The target of the next experiment is SPI1 (Homo sapiens, UniProt P17947 1-270). Particulars: protein: recombinant; tags: N-terminal GST; dsDNA, one strand shown. In short, it runs like this:
as §1

A further experiment concerns the target SPIB (Homo sapiens, UniProt Q01892 1-262). To be noted: protein: recombinant; tags: N-terminal GST; dsDNA, one strand shown. In short, it runs like this:
as §1

The next experiment deals with T6, ELK3 (Homo sapiens, UniProt P41970 1-407).
T6 sequence: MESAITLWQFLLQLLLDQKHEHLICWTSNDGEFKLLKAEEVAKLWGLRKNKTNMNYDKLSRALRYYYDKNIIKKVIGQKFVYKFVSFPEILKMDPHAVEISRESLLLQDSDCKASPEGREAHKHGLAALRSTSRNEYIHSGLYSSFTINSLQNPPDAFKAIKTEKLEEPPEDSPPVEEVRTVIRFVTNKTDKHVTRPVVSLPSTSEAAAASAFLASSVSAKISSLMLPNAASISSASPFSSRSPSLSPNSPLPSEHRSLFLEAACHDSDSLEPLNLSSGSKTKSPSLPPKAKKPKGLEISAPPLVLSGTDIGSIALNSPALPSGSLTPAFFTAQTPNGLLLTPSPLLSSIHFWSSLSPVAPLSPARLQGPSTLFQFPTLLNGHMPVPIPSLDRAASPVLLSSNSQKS
To be noted: protein: recombinant; tags: N-terminal GST; dsDNA, one strand shown. In short, it runs like this:
as §1

The next experiment deals with T7, FEV (Homo sapiens, UniProt Q99581 1-238).
T7 sequence: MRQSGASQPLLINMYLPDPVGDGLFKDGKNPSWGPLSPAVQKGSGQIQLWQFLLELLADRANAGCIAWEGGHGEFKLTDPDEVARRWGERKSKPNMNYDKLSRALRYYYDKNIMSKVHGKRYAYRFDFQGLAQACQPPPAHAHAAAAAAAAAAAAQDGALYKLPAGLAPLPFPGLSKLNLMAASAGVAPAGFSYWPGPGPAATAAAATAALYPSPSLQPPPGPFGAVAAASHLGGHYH
To be noted: protein: recombinant; tags: N-terminal GST; dsDNA, one strand shown. The method, boiled down:
as §1

The target in the next experiment is ETV5 (Homo sapiens, UniProt P41161 1-510). To be noted: protein: recombinant; tags: N-terminal GST; dsDNA, one strand shown. In short, it runs like this:
as §1

For another experiment, the target named is HSF1 (Homo sapiens, UniProt Q00613 1-529). To be noted: protein: recombinant; tags: N-terminal GST; chain copies: 3; dsDNA, one strand shown. In short, it runs like this:
as §1

For another experiment, the target named is T8, SPIC (Homo sapiens, UniProt Q8N5J4 1-248).
T8 sequence: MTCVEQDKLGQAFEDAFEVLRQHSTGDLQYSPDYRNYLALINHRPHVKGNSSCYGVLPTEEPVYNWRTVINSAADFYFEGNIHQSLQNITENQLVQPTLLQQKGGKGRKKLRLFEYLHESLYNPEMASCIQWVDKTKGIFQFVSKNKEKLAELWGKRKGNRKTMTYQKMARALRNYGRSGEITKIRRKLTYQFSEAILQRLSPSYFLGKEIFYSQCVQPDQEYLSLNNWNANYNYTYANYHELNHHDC
Particulars: protein: recombinant; tags: N-terminal GST; dsDNA, one strand shown. The method, boiled down: as §1

Another experiment concerns the target T9, ELK4 (Homo sapiens, UniProt P28324-2 1-405).
T9 sequence: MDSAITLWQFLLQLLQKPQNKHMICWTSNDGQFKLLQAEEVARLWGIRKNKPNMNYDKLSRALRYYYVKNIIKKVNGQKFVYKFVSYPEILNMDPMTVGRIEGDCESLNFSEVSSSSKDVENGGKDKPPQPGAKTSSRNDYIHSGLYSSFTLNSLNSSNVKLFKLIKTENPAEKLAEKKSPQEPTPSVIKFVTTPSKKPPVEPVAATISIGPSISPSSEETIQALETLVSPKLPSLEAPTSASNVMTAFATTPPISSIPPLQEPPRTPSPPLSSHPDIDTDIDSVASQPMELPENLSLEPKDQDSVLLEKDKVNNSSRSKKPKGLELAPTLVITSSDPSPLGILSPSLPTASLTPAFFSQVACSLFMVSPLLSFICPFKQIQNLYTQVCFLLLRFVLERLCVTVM
To be noted: protein: recombinant; tags: N-terminal GST; dsDNA, one strand shown. In short, it runs like this: as §1

The next experiment has as its target T10, ETV2 (Homo sapiens, UniProt O00321 1-342).
T10 sequence: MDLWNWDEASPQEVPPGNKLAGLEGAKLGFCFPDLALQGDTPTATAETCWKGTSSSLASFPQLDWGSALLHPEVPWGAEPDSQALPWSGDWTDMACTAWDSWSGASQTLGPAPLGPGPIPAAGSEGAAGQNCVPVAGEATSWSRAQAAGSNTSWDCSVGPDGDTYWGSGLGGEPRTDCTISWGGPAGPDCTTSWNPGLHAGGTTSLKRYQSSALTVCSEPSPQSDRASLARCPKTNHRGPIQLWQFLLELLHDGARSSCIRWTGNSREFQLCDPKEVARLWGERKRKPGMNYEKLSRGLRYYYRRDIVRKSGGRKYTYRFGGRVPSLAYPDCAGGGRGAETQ
To be noted: protein: recombinant; tags: N-terminal GST; dsDNA, one strand shown. The method, boiled down:
as §1

The target in a further experiment is T11, ELF3 (Homo sapiens, UniProt P78545 1-371).
T11 sequence: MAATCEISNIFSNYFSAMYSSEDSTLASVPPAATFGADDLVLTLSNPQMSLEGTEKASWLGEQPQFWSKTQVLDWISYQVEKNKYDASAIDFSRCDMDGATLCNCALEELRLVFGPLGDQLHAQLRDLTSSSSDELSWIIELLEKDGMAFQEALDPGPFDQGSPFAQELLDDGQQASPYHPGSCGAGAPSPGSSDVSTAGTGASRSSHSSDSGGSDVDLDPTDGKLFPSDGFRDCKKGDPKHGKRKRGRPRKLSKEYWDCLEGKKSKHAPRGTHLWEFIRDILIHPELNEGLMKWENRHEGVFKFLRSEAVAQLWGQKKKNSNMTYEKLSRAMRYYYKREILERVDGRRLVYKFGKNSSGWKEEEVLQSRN
Particulars: protein: recombinant; tags: N-terminal GST; dsDNA, one strand shown. The method, boiled down: as §1

The target in a further experiment is CRX (Homo sapiens, UniProt O43186 1-299). Particulars: protein: recombinant; tags: N-terminal GST; dsDNA, one strand shown. The method, boiled down:
as §1

Another experiment concerns the target ETV1 (Homo sapiens, UniProt P50549 1-477). Particulars: protein: recombinant; tags: N-terminal GST; dsDNA, one strand shown. In short, it runs like this: as §1

ELF1, sequence (P32519 whole entry): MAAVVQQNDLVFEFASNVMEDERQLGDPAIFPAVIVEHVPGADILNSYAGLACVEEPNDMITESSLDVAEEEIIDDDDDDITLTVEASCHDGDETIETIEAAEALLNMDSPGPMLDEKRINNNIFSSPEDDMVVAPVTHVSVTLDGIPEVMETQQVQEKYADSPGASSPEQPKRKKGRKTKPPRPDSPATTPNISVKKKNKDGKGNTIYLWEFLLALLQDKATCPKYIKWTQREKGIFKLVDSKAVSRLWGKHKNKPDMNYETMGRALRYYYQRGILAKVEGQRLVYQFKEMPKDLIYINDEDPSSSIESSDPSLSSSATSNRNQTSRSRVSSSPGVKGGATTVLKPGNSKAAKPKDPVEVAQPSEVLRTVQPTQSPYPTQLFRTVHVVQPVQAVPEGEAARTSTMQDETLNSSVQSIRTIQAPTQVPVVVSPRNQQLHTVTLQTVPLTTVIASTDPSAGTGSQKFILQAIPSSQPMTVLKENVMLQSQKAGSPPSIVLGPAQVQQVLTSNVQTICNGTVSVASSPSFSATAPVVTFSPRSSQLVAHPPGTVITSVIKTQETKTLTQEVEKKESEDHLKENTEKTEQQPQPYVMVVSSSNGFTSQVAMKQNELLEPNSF
ETV1, sequence (P50549 whole entry): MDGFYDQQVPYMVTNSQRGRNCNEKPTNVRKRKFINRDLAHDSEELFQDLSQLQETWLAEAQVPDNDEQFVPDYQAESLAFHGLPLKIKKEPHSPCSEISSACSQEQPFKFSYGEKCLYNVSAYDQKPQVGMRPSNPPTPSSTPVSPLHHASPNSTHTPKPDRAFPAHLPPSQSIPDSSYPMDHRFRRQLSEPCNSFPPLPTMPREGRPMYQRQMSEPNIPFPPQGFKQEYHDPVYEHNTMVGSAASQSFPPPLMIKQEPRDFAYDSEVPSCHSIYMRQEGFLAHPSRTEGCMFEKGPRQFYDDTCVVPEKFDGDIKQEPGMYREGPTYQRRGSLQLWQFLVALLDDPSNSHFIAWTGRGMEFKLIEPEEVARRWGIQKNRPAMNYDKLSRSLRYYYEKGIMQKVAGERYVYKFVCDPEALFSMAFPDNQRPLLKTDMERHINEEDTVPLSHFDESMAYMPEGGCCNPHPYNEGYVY
ETV5, sequence (P41161 whole entry): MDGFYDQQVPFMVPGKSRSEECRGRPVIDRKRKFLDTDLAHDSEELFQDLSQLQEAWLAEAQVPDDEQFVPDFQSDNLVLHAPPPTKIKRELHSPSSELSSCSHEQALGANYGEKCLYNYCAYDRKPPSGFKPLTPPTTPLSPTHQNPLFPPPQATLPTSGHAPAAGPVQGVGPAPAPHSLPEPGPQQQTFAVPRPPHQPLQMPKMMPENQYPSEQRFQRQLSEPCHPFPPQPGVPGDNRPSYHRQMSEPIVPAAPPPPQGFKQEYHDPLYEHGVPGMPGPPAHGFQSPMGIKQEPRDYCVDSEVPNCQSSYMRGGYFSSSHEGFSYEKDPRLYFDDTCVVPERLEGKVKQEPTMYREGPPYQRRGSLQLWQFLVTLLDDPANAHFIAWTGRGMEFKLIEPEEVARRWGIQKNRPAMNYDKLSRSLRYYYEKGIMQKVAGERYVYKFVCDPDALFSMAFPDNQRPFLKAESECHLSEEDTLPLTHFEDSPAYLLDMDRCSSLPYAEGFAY
SPIB, sequence (Q01892 whole entry): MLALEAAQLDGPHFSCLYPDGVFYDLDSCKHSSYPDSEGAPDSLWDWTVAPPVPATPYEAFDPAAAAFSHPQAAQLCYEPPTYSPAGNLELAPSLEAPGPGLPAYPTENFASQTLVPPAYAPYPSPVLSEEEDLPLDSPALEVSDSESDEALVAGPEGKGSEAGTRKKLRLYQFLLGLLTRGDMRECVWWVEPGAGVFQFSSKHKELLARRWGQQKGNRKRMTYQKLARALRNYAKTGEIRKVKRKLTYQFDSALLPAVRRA
CRX, sequence (O43186 whole entry): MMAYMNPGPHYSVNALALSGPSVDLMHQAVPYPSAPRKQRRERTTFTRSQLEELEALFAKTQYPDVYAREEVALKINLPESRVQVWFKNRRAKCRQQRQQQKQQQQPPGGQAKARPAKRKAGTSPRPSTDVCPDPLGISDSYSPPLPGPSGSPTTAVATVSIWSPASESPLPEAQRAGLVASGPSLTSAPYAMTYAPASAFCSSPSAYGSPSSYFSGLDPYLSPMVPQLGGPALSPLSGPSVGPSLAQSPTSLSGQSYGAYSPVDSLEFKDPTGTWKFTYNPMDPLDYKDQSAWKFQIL
HSF1, sequence (Q00613 whole entry): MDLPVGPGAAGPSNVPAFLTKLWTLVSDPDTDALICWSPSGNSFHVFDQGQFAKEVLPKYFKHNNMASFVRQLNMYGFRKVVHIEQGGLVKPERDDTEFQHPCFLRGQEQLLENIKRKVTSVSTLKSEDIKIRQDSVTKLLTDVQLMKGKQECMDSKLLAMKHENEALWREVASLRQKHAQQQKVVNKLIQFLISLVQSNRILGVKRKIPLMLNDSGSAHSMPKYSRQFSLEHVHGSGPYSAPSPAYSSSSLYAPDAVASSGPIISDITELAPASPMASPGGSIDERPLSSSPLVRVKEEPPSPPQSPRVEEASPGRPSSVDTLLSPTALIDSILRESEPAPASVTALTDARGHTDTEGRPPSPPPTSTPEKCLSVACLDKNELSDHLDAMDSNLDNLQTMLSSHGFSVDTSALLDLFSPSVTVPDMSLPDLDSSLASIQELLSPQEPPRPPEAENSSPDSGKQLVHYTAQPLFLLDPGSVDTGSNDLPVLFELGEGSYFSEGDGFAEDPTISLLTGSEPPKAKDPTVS

Take TCAAAT: the binding signal with FLI1 is 1.04 fold enrichment (6-mer frequency, TF over GST control); with ELK1, 1.05 fold enrichment (6-mer frequency, TF over GST control); with GABPA it was 1.14 fold enrichment (6-mer frequency, TF over GST control); with ERG it was 1.06 fold enrichment (6-mer frequency, TF over GST control); in the experiment with ELF1 it was 1.15 fold enrichment (6-mer frequency, TF over GST control); in the experiment with EHF it was 1.07 fold enrichment (6-mer frequency, TF over GST control). Also, the binding signal with SPI1 is 1.11 fold enrichment (6-mer frequency, TF over GST control); in the experiment with SPIB, 1.05 fold enrichment (6-mer frequency, TF over GST control); with ELK3, 1.03 fold enrichment (6-mer frequency, TF over GST control); with FEV, 1.1 fold enrichment (6-mer frequency, TF over GST control); in the experiment with ETV5, 1.09 fold enrichment (6-mer frequency, TF over GST control); with HSF1 it was 1.15 fold enrichment (6-mer frequency, TF over GST control). Besides, the binding signal was 1.12 fold enrichment (6-mer frequency, TF over GST control) in the experiment with SPIC; 1.04 fold enrichment (6-mer frequency, TF over GST control) in the experiment with ELK4; 1.1 fold enrichment (6-mer frequency, TF over GST control) with ETV2; 1.15 fold enrichment (6-mer frequency, TF over GST control) with ELF3; 1.32 fold enrichment (6-mer frequency, TF over GST control) in the experiment with CRX; 1.13 fold enrichment (6-mer frequency, TF over GST control) in the experiment with ETV1.
